Reference: the supplement of paper PMC12819154, “High-throughput peptide-centric local stability assay extends protein–ligand identification to membrane proteins, tissues and bacteria” (Nature Structural & Molecular Biology, 2025)

compound: Nc1ncnc2c1ncn2[C@@H]1O[C@H](COP(=O)(O)OP(=O)(O)OP(=O)(O)O)[C@@H](O)[C@H]1O [adenosine 5'-triphosphate]; assay: log2 fold change of tryptic peptide abundance, ligand vs vehicle (limited proteolysis) (log2 ratio); higher = more trypsin-susceptible (destabilized); details: ligand concentration: 5 mM; sample: E. coli desalted lysate; replicate design: treated before aliquoting
Procedure: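 HT-PELSA: desalted E. coli K-12 BW25113 lysate (with 12 mM MgCl2) incubated with 5 mM ATP (pH 7) or water for 30 min at 25 C, then a 4 min trypsin pulse at 22 C. Peptides were quantified by DIA-MS (4 replicates). Value is the peptide log2 fold change (treated/control); negative = stabilized. Scale: negative = ligand-stabilized region.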
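Further: lysate desalted by size exclusion to strip endogenous ATP, peptide intensities built from DIA-NN precursor signals, and peptides missing any value discarded before comparison.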

Q: For “UniProt P28903 (peptide sequence: DGCKVPFK, peptide start residue: 9)”, which log2 fold change is on record?
A: -0.869

Q: How did the log2 fold change turn out when “UniProt P80668 (peptide sequence: TAADHLTR, peptide start residue: 261)” was run?
A: -1.12

Q: With “UniProt P76562 (peptide sequence: EHYRLRR, peptide start residue: 544)” as the target, how does the log2 fold change read?
A: 0.855

Q: “UniProt P76196 (peptide sequence: VVEQLLAMR, peptide start residue: 47)” was tested. Which log2 fold change did it give?
A: -0.864

Q: How did the log2 fold change turn out when “UniProt P33940 (peptide sequence: EYYPQAK, peptide start residue: 403)” was run?
A: -1.61

Q: With “UniProt P78061 (peptide sequence: FCHVYHACK, peptide start residue: 441)” as the target, how does the log2 fold change read?
A: -1.83

Q: With “UniProt P22255 (peptide sequence: ESFLNPGFR, peptide start residue: 234)” as the target, how does the log2 fold change read?
A: 0.721

Q: With “UniProt P76909 (peptide sequence: SGLEGAFHQDPATLSGGQR, peptide start residue: 121)” as the target, how does the log2 fold change read?
A: 0.631

Q: Which log2 fold change does the source give for “UniProt P31680 (peptide sequence: LMSEHHPDKLVAK, peptide start residue: 228)” here?
A: -0.381

Q: Which log2 fold change does the source give for “UniProt P76177 (peptide sequence: KRIVQSPDVIPADSEAGR, peptide start residue: 179)” here?
A: 2.16

Q: With “UniProt P77202 (peptide sequence: TLNIIMGNK, peptide start residue: 240)” as the target, how does the log2 fold change read?
A: 0.511

Q: With “UniProt P39410 (peptide sequence: HIAQEMPEKIR, peptide start residue: 422)” as the target, how does the log2 fold change read?
A: -1.96

Q: With “UniProt P33029 (peptide sequence: AHQALLTDR, peptide start residue: 38)” as the target, how does the log2 fold change read?
A: -0.503

Q: How did the log2 fold change turn out when “UniProt P39160 (peptide sequence: TWQIAMDGSQKLPQR, peptide start residue: 366)” was run?
A: -0.725

Q: “UniProt P33650 (peptide sequence: AYAGEASQHLDAALAR, peptide start residue: 217)” was tested. Which log2 fold change did it give?
A: 0.832

Q: “UniProt P33593 (peptide sequence: VLALVGGSGSGK, peptide start residue: 31)” was tested. Which log2 fold change did it give?
A: -0.833

Q: “UniProt P23840 (peptide sequence: HFIPVLTR, peptide start residue: 38)” was tested. Which log2 fold change did it give?
A: 0.387

Q: For “UniProt P06710 (peptide sequence: HQLEHILNEEHIAHEPR, peptide start residue: 185)”, which log2 fold change is on record?
A: -1.86

Q: Which log2 fold change does the source give for “UniProt P52598 (peptide sequence: SCVGEAAATMLR, peptide start residue: 151)” here?
A: -0.421

Q: How did the log2 fold change turn out when “UniProt P76542 (peptide sequence: VAEDWFATR, peptide start residue: 108)” was run?
A: -0.902

Q: Which log2 fold change does the source give for “UniProt P76116 (peptide sequence: NEAYVTHR, peptide start residue: 284)” here?
A: -0.872

Q: How did the log2 fold change turn out when “UniProt P28861 (peptide sequence: ETAAGSLTGR, peptide start residue: 175)” was run?
A: -1.31

Q: “UniProt P78067 (peptide sequence: WGHAGSDSTHMEDFHNPDGTMR, peptide start residue: 340)” was tested. Which log2 fold change did it give?
A: -0.858

Q: “UniProt P37903 (peptide sequence: VHVHVEEGSPKDR, peptide start residue: 86)” was tested. Which log2 fold change did it give?
A: -1.8

Q: How did the log2 fold change turn out when “UniProt P14375 (peptide sequence: LNVVAIEVPSLR, peptide start residue: 302)” was run?
A: -1.45

Q: With “UniProt P61887 (peptide sequence: FGVVEFDDNFR, peptide start residue: 143)” as the target, how does the log2 fold change read?
A: -0.44

Q: Which log2 fold change does the source give for “UniProt P25748 (peptide sequence: IGYLSSSHGIEDDAMRK, peptide start residue: 179)” here?
A: 0.977

Q: “UniProt P0AG14 (peptide sequence: VNNLSEQYK, peptide start residue: 44)” was tested. Which log2 fold change did it give?
A: -0.765

Q: How did the log2 fold change turn out when “UniProt P0A9J4 (peptide sequence: HTEIDYINGFLLRR, peptide start residue: 254)” was run?
A: 0.895

Q: Which log2 fold change does the source give for “UniProt P39383 (peptide sequence: MLESHLR, peptide start residue: 221)” here?
A: -0.592

Q: How did the log2 fold change turn out when “UniProt P28904 (peptide sequence: LDVVNLISKDPR, peptide start residue: 199)” was run?
A: -0.478

Q: Which log2 fold change does the source give for “UniProt P0AB12 (peptide sequence: VVSVETAQAAR, peptide start residue: 129)” here?
A: 0.652

Q: Which log2 fold change does the source give for “UniProt Q46889 (peptide sequence: LQQEGYR, peptide start residue: 188)” here?
A: -0.564

Q: For “UniProt P07109 (peptide sequence: YGEHEVLK, peptide start residue: 15)”, which log2 fold change is on record?
A: -1.13

Q: With “UniProt P75968 (peptide sequence: HLIIKPLSR, peptide start residue: 102)” as the target, how does the log2 fold change read?
A: -1.04

Q: “UniProt P37749 (peptide sequence: YMSQDKIK, peptide start residue: 132)” was tested. Which log2 fold change did it give?
A: -0.295

Q: “UniProt P76268 (peptide sequence: ALQNVDLIR, peptide start residue: 83)” was tested. Which log2 fold change did it give?
A: 0.371

Q: With “UniProt P37024 (peptide sequence: LVVDCAQER, peptide start residue: 286)” as the target, how does the log2 fold change read?
A: -0.502

Q: With “UniProt P22939 (peptide sequence: GLPTCHVK, peptide start residue: 97)” as the target, how does the log2 fold change read?
A: 0.252

Q: How did the log2 fold change turn out when “UniProt P76506 (peptide sequence: SDPLEGFNR, peptide start residue: 29)” was run?
A: 0.294
